Assay [1] in a line: A CellTox Green Cytotoxicity Assay to monitor cytotoxicity in HEK293 cells - 40 hour (AID 1224871). Note: nearly all actives have a fitted effect of over 45% in size. Note: potency is the fitted concentration of half-maximal effect. An outline of the steps:
(§1)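 Read-out: fluorescence of a cell-impermeant cyanine dye staining DNA of dead cells, proportional to cytotoxicity. HEK293, 600 cells/well with reagent, compound (23 nL DMSO) added after 5 h; reads at 0, 8, 16, 24, 32, 40 h.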

Assay [2] in a line: qHTS RealTime-Glo MT Cell Viability Assay in HEK293 cells - 16 hour (AID 1224872). Note: nearly all actives have a fitted effect of over 50% in size. Note: potency is the fitted concentration of half-maximal effect. A digest of the protocol:
(§2)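 Assay medium contained NanoLuc luciferase plus cell-permeant prosubstrate, added with HEK293 cells at 600 cells/well. After 5 h at 37 C/5% CO2 compounds were added; plates stayed at 37 C for 40 h with serial luminescence reads.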
A general note: In qHTS, concentration-response curves come from the screen itself.

The nature of assay [3]: qHTS RealTime-Glo MT Cell Viability Assay in HepG2 cells - 8 hour (AID 1224873). Note: nearly all actives have a fitted effect of over 55% in size. Note: potency is the fitted concentration of half-maximal effect. A digest of the protocol: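 Real-time viability: cells seeded at 600 per well together with NanoLuc and cell-permeant prosubstrate, compounds added after 5 h incubation. Luminescence tracked at 0, 8, 16, 24, 32 and 40 h of exposure.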
A short description of assay [4]: qHTS RealTime-Glo MT Cell Viability Assay in HEK293 cells - 40 hour (AID 1224874). Note: nearly all actives have a fitted effect of over 50% in size. Note: potency is the fitted concentration of half-maximal effect. Particulars: RealTime-Glo luminescence; max response: stronger effect = lower value. A digest of the protocol:
(§3)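 Luminescence readout at each listed time point; HEK293, 600 cells/well, RealTime-Glo MT reagent added with cells; compounds pinned (23 nL in DMSO) after 5 h at 37 C; continuous culture at 37 C.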

Assay [5] is described as follows: A CellTox Green Cytotoxicity Assay to monitor cytotoxicity in HEK293 cells - 24 hour (AID 1224875). Note: nearly all actives have a fitted effect of over 45% in size. Note: potency is the fitted concentration of half-maximal effect. A digest of the protocol: as §1
Assay [6] in a line: A CellTox Green Cytotoxicity Assay to monitor cytotoxicity in HepG2 cells - 16 hour (AID 1224876). Note: nearly all actives have a fitted effect of over 45% in size. Note: potency is the fitted concentration of half-maximal effect. A digest of the protocol:
(§4)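 HepG2, 600 cells/well premixed w/ CellTox Green; 5 h settle, 37 C/5% CO2; pintool cpd add (DMSO); 37 C, 40 h; fluorescence read at 0, 8, 16, 24, 32, 40 h.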

Assay [7] can be described thus: qHTS RealTime-Glo MT Cell Viability Assay in HepG2 cells - 32 hour (AID 1224877). Note: nearly all actives have a fitted effect of over 55% in size. Note: potency is the fitted concentration of half-maximal effect. A digest of the protocol:
(§5)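 qHTS, HepG2, 600 cells/well, RealTime-Glo (NanoLuc + prosubstrate) added with cells; 5 h preincubation; DMSO compound addition; 37 C; luminescence at 0/8/16/24/32/40 h.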

Assay [8] in a line: A CellTox Green Cytotoxicity Assay to monitor cytotoxicity in HepG2 cells - 24 hour (AID 1224878). Note: nearly all actives have a fitted effect of over 45% in size. Note: potency is the fitted concentration of half-maximal effect. A digest of the protocol:
as §4

Assay [9] can be described thus: A CellTox Green Cytotoxicity Assay to monitor cytotoxicity in HepG2 cells - 40 hour (AID 1224879). Note: nearly all actives have a fitted effect of over 40% in size. Note: potency is the fitted concentration of half-maximal effect. An outline of the steps: as §4
Assay [10] can be described thus: qHTS RealTime-Glo MT Cell Viability Assay in HEK293 cells - 0 hour (AID 1224880). An outline of the steps:
as §3

The nature of assay [11]: A CellTox Green Cytotoxicity Assay to monitor cytotoxicity in HEK293 cells - 32 hour (AID 1224881). Note: nearly all actives have a fitted effect of over 40% in size. Note: potency is the fitted concentration of half-maximal effect. A digest of the protocol: as §1
Assay [12] in a line: A CellTox Green Cytotoxicity Assay to monitor cytotoxicity in HepG2 cells - 0 hour (AID 1224882). Note: nearly all actives have a fitted effect of over 35% in size. A digest of the protocol:
as §4

Assay [13] is described as follows: A CellTox Green Cytotoxicity Assay to monitor cytotoxicity in HepG2 cells - 32 hour (AID 1224883). Note: nearly all actives have a fitted effect of over 50% in size. Note: potency is the fitted concentration of half-maximal effect. An outline of the steps:
as §4

Assay [14] can be described thus: A CellTox Green Cytotoxicity Assay to monitor cytotoxicity in HEK293 cells - 8 hour (AID 1224884). Note: nearly all actives have a fitted effect of over 35% in size. An outline of the steps: as §1
Assay [15] can be described thus: qHTS RealTime-Glo MT Cell Viability Assay in HepG2 cells - 16 hour (AID 1224885). Note: nearly all actives have a fitted effect of over 50% in size. Note: potency is the fitted concentration of half-maximal effect. A digest of the protocol:
as §5

Assay [16] can be described thus: qHTS RealTime-Glo MT Cell Viability Assay in HEK293 cells - 24 hour (AID 1224886). Note: nearly all actives have a fitted effect of over 50% in size. Note: potency is the fitted concentration of half-maximal effect. An outline of the steps: as §2
Assay [17] in a line: qHTS RealTime-Glo MT Cell Viability Assay in HEK293 cells - 8 hour (AID 1224887). Note: nearly all actives have a fitted effect of over 50% in size. Note: potency is the fitted concentration of half-maximal effect. An outline of the steps:
as §3

Assay [18] in a line: A CellTox Green Cytotoxicity Assay to monitor cytotoxicity in HEK293 cells - 16 hour (AID 1224888). Note: nearly all actives have a fitted effect of over 35% in size. Note: potency is the fitted concentration of half-maximal effect. An outline of the steps: as §1
Assay [19] is described as follows: qHTS RealTime-Glo MT Cell Viability Assay in HepG2 cells - 0 hour (AID 1224889). Note: nearly all actives have a fitted effect of over 50% in size. An outline of the steps: as §5
A short description of assay [20]: A CellTox Green Cytotoxicity Assay to monitor cytotoxicity in HepG2 cells - 8 hour (AID 1224890). Note: nearly all actives have a fitted effect of over 45% in size. Note: potency is the fitted concentration of half-maximal effect. A digest of the protocol:
as §4

A number with no mark means an inactive call. Results filed as inconclusive are left out. Active and inactive are the calls of the source. Calls come from the whole dose curve; as a rule, active = well fitted curve in the direction sought with a large enough effect in the repeat runs; inconclusive = weak or mixed curves; inactive = no such curve, though single readings can be large; an effect the other way counts as inactive or inconclusive.
% is set by controls: 0 for no effect and ±100 for the full control effect.

On to `CCc1cc(C)cc(CC)c1-c1c(OC(=O)C(C)(C)C)n2n(c1=O)CCOCC2`, for which the Potency entry in [1], in assay [2], in [3], in assay [5], in assay [6] and in assay [7] was “inactive” throughout. The Potency entry in assay [8], in [9], in assay [10], in [11], in assay [12] and in assay [13] was “inactive” throughout. The Potency result in assay [14], in assay [15], in assay [16], in [17], in assay [18] and in assay [19] was “inactive” throughout. For the same compound, in [20], the Potency result was “inactive”. In assay [4], the max response was -25.1%.

Consider `CC(C)C1CCC(Cc2ccc(Cl)cc2)C1(O)Cn1cncn1` (stereo not given), for which the Potency in assay [1] is 24.3 µM (active); in assay [2], 12.2 µM (active); in assay [3] it was 24.3 µM (active); in assay [4], 10.9 µM (active); in assay [5], 24.3 µM (active); in [6], 48.5 µM (active). For the same compound, the Potency in assay [7] was 48.5 µM (active); in assay [8], 43.2 µM (active); in assay [9] it was 43.2 µM (active); in assay [11], 34.3 µM (active); in assay [13], 43.2 µM (active); in assay [15] it was 34.3 µM (active). Moreover, the Potency was 12.2 µM (active) in assay [16], 13.7 µM (active) in assay [17] and 54.4 µM (active) in assay [20]. Also, the Potency result in assay [10], in assay [12], in [18] and in [19] was “inactive” throughout.

Regarding `Nc1ccc([N+](=O)[O-])cc1Cl`, the Potency result in assay [1], in [2], in [3], in [5], in assay [6] and in [7] was “inactive” in each case. The Potency entry in [8], in assay [9], in [10], in assay [11], in assay [12] and in assay [13] was “inactive” in each case. Also, the Potency result in assay [14], in assay [15], in [16], in assay [17], in [18] and in assay [19] was “inactive” each time. In assay [20], the Potency entry is “inactive”. For the same compound, in assay [4], the max response is -7.63%.

With `Cc1ccc(OP(=O)(Oc2ccccc2)Oc2ccccc2)cc1`, the Potency entry in assay [1], in assay [2], in assay [3], in [5], in [6] and in assay [7] was “inactive” each time. For the same compound, the Potency result in assay [8], in assay [9], in [10], in assay [11], in [12] and in assay [13] was “inactive” throughout. The Potency entry in assay [14], in assay [15], in assay [16], in [17], in [18] and in assay [19] was “inactive” throughout. Further, the Potency entry in assay [20] was “inactive”. Besides, the max response in [4] is -19.8%.

Take `Cc1ccc(CCl)cc1`: the Potency entry in assay [1], in assay [2], in assay [3], in assay [5], in assay [6] and in [7] was “inactive” each time. Also, the Potency result in assay [8], in [9], in assay [10], in [11], in assay [12] and in [13] was “inactive” in each case. The Potency result in assay [14], in assay [15], in assay [16], in [17], in [18] and in assay [19] was “inactive” throughout. Besides, the Potency result in assay [20] was “inactive”. The max response in assay [4] was 2.72%.

For the compound `COc1cc(N)c(Cl)cc1C(=O)NC1CN2CCC1CC2` (stereo not given), the Potency result in assay [1], in assay [2], in assay [3], in assay [5], in assay [6] and in [7] was “inactive” in each case. The Potency entry in assay [8], in assay [9], in assay [10], in assay [11], in assay [12] and in [13] was “inactive” in each case. Further, the Potency entry in assay [14], in [15], in assay [16], in assay [17], in assay [18] and in [19] was “inactive” in each case. Besides, the Potency result in assay [20] was “inactive”. In [4], the max response was -15.3%.

For `C[As+](C)(C)CC(=O)[O-]`, the Potency entry in [1], in assay [2], in assay [3], in assay [5], in assay [6] and in [7] was “inactive” throughout. The Potency result in assay [8], in [9], in [10], in assay [11], in [12] and in assay [14] was “inactive” throughout. The Potency entry in assay [15], in assay [16], in assay [17], in assay [18], in [19] and in assay [20] was “inactive” each time. In addition, the max response in assay [4] was -9.67%.

Take `N#CCCC(Br)(C#N)CBr` (stereo not given): the Potency was 49 µM (active) in assay [1]; 38.9 µM (active) in [2]; 49 µM (active) in [3]; 21.9 µM (active) in assay [4]; 54.9 µM (active) in [5]; 43.6 µM (active) in [6]. Besides, the Potency was 34.7 µM (active) in [7]; 38.9 µM (active) in assay [8]; 24.5 µM (active) in assay [9]; 54.9 µM (active) in assay [11]; 30.9 µM (active) in [13]; 38.9 µM (active) in [15]. Besides, the Potency in assay [16] is 24.5 µM (active); in assay [17] it was 49 µM (active); in assay [18], 54.9 µM (active); in [20] it was 54.9 µM (active). The Potency result in assay [10], in assay [12] and in assay [19] was “inactive” throughout.

For `FC(F)(F)c1cccc(C2=CCN(CCc3ccc4ccccc4c3)CC2)c1`, the Potency result in assay [1], in [2], in assay [3], in assay [5], in assay [6] and in assay [7] was “inactive” throughout. For the same compound, the Potency entry in [8], in assay [9], in assay [10], in assay [11], in assay [12] and in [13] was “inactive” in each case. For the same compound, the Potency result in assay [14], in assay [15], in assay [16], in assay [17], in [18] and in assay [19] was “inactive” throughout. In addition, in assay [20], the Potency result is “inactive”. In addition, in assay [4], the max response was 2.33%.

Consider `CCCCCCCCCCCCBr`, for which the Potency result in assay [1], in assay [2], in [3], in assay [5], in assay [6] and in assay [7] was “inactive” throughout. For the same compound, the Potency entry in [8], in assay [9], in assay [10], in assay [11], in assay [12] and in assay [13] was “inactive” in each case. For the same compound, the Potency entry in assay [14], in [15], in [16], in assay [18], in [19] and in [20] was “inactive” each time. Moreover, in [4], the max response was -12.1%.

Consider `Fc1cccc(Cl)c1CCl`, for which the Potency result in assay [1], in [2], in assay [3], in assay [5], in assay [6] and in assay [7] was “inactive” in each case. The Potency entry in assay [8], in assay [9], in assay [10], in assay [11], in assay [12] and in assay [13] was “inactive” each time. The Potency entry in assay [14], in assay [15], in assay [16], in assay [17], in assay [18] and in [19] was “inactive” in each case. For the same compound, the Potency result in assay [20] was “inactive”. The max response in [4] is -1.59%.

Turning to `CC(=O)c1ccc(-c2ccccc2)cc1`, the Potency entry in assay [1], in [2], in [3], in assay [5], in assay [6] and in assay [7] was “inactive” throughout. In addition, the Potency result in assay [8], in assay [9], in assay [10], in assay [11], in assay [12] and in [13] was “inactive” each time. Also, the Potency entry in assay [15], in assay [16], in assay [17], in assay [18], in assay [19] and in assay [20] was “inactive” each time. For the same compound, the max response in assay [4] was -11.1%.

The record behind these values is PubChem BioAssay (Tox21).
